The values that follow come from PubChem BioAssay AID624381 (The Scripps Research Institute Molecular Screening Center, 2012).

Screen size: about 2,300 compounds; about 430 (19%) were called active.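 Rule for the calls: active = mean activation across triplicates above the hit threshold derived in the original primary screen (cut at about 15% in these data); inactive = the rest.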 A selection follows.

In this test the target is 5-hydroxytryptamine receptor 2A (Mus musculus) (UniProt P35363). Description: mouse HTR2A agonists, beta-arrestin recruitment, confirmation, cell-based, luminescence, CHO-K1 PathHunter, triplicate (AID 624381). To be noted: at 7.6 µM, stronger effect = higher value, DMSO 0%, 30 µM serotonin 100%. For orientation: Recruitment of arrestin is a read-out of receptor activation apart from second messengers.
Chain of 5-hydroxytryptamine receptor 2A (Mus musculus) (P35363 whole entry, looked up): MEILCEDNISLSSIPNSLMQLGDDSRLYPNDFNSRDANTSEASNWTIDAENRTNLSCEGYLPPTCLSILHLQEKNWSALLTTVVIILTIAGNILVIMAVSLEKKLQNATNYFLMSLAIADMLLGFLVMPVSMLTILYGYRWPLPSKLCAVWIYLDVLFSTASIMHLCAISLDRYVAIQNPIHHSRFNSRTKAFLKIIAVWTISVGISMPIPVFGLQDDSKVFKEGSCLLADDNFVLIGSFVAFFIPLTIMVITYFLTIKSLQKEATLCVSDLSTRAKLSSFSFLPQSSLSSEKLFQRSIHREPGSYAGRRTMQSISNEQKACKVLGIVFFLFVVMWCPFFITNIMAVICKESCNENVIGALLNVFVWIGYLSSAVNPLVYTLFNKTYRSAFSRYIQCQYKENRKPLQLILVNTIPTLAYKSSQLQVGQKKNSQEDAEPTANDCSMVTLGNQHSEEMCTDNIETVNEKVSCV
Regarding `CSc1ncnc2c1ncn2CCCNCc1cccs1`, the activation was -4.72% (inactive).
Under `CC(C)c1cc(C(=O)O)on1` stands 13.4% (inactive).
Under `C[C@@H]1ON(C)[C@H]2C[C@H]3c4cc(N5CCN(C)CC5)ccc4CCN3C(=O)[C@@H]12` stands 4.65% (inactive).
Take `COc1ccc2c(Cl)c(-c3nnco3)sc2c1`: the activation was -2.25% (inactive).
Consider `O=C(Nc1cccc2cccnc12)c1ccc2sc([C@H]3C[C@H](O)[C@@H](CO)O3)nc2c1`, for which the activation is 4.32% (inactive).
Regarding `C/C(=N\NC(=O)COc1c(C)cccc1C)c1cccs1`, the activation is -2.38% (inactive).
Under `CCCC(=O)N=c1sc2cccc(F)c2n1C` stands -2.76% (inactive).
With `Cc1cccc(CN2CCN(C3CN(Cc4ccccc4)S(=O)(=O)C3)CC2)c1` (stereo not drawn), the activation was 8.09% (inactive).
For `CC1(Cc2cccc(C#N)c2)C(=O)Nc2ccc(-c3cccc(C(F)(F)F)c3)cc21` (stereo not drawn), the activation is -0.38% (inactive).
In the case of `O=C(NCc1ccco1)c1cccn2c(=O)c3c4c(sc3nc12)CCCC4`, the activation was -1.08% (inactive).
Under `Fc1ccc2[nH]c3c(N4CCSCC4)ncnc3c2c1` stands 3.26% (inactive).
Under `CCOC(=O)[C@]12CCCC=C1N(Cc1ccc3c(c1)OCO3)C(=O)[C@H](CC(=O)NCc1cccs1)C2` stands -3.55% (inactive); under `CCCCn1c(N)c(N(CC(C)C)C(=O)CSc2ccc([N+](=O)[O-])cc2)c(=O)[nH]c1=O`, 0.81% (inactive).
Turning to `CNCC(O)c1ccc(O)c(O)c1` (stereo not drawn), the activation was 136% (active).
With `COc1ccc(N2CC(C(=O)NCCN3C(=O)S/C(=C\c4cccnc4)C3=O)CC2=O)c(OC)c1` (stereo not drawn), the activation was -1.44% (inactive).
The result for `Oc1ccc(CN2CCN(c3ncccn3)CC2)cc1` reads 101% (active).
As for `COc1cccc(NC(=O)CSc2nnc(-c3cccnc3)o2)c1`, the activation was -0.15% (inactive).
On to `COc1ccccc1CN1CCN(Cc2cc(OC)c(OC)cc2OC)CC1`, for which the activation was 8.39% (inactive).
As for `COc1ccc2[nH]cc(CCN3C(=O)c4ccc(C(=O)O)cc4C3=O)c2c1`, the activation was -1.14% (inactive).
Under `Cc1cccc(CN2CCN(C3CN(Cc4cn(Cc5cc(C)cc(C)c5)nn4)S(=O)(=O)C3)CC2)c1` (stereo not drawn) stands 8.35% (inactive); under `COC(=O)[C@@]1(Cc2ccc(F)cc2)[C@H]2c3cc(C(=O)N(C)C)n(CCc4c[nH]c5ccc(OC)cc45)c3C[C@H]2CN1C(=O)c1ccccc1`, 10.9% (inactive); under `COc1ccc(-c2nc3cc([N+](=O)[O-])ccc3o2)cc1OC`, -2.5% (inactive).
The result for `CCOC(=O)/C=c1\s/c(=C\c2ccccc2OC)c(=O)n1CC(=O)N1CCOCC1` reads -3.42% (inactive); that for `O=C(Nc1ccc2c(c1)[C@@H]1C[C@@H](CC(=O)N3CCCCC3)O[C@@H](CO)[C@@H]1O2)NC1CCCCC1`, -4.45% (inactive); that for `COc1ccc(C2c3[nH]c4ccccc4c3C[C@H]3C(=O)N(CC(C)C)CC(=O)N23)c(OC)c1` (stereo partly drawn), 0.84% (inactive).
The result for `Cc1ccccc1CSCC(=O)NC(=O)NC(C)(C)C` reads -3.39% (inactive); that for `CCOC(=O)c1cc(-c2ccccc2C)n(Cc2cc(C)no2)n1`, 2.4% (inactive).
Take `COc1ccc(/C=N/Nc2ccccc2C(=O)O)cc1`: the activation was 4.6% (inactive).
Under `Cc1cc(C(=O)OCC(=O)N2c3ccccc3NC(=O)C2(C)C)c(C)n1-c1ccccc1` stands -2.45% (inactive); under `Cc1c(C(=O)NCC2CC2)sc(=O)n1Cc1cccc(F)c1`, -3.87% (inactive).
Regarding `Cc1ccc(CN2CCN(c3ncccn3)CC2)c(C)c1`, the activation was 118% (active).
The result for `N#CCSc1nn(-c2ccc(F)cc2)c(=S)s1` reads -4.94% (inactive).
Under `Cc1ccc(C(=O)N/C(=C/c2cccs2)C(=O)N2CCCCC2)cc1` stands -4.44% (inactive); under `O=C(Cc1ccsc1)N1CCN(S(=O)(=O)c2cc(C(F)(F)F)cc(C(F)(F)F)c2)CC1`, -3.88% (inactive).
The result for `C=CCn1c(=NC(=O)c2cccs2)sc2cc(NC(C)=O)ccc21` reads -1% (inactive).
As to `Cc1ccc2c(c1)NCC(C(=O)NC1CCC(C)CC1)O2` (stereo not drawn), the activation was -3.96% (inactive).
Under `N#Cc1c(NC(=O)CCCl)sc2c1CCCCC2` stands 0.58% (inactive); under `COC(=O)[C@]12CCCCC=C1N(CCC1=CCCCC1)C(=O)[C@H](CC(=O)NCC1CCCCC1)C2`, -5.33% (inactive); under `NNc1cccc(C=Cc2ccccc2)cc1=O`, 1.74% (inactive).
With `O=S(=O)(c1ccc(OCC(O)CN2CCN(c3ccccc3Cl)CC2)cc1)N1CCOCC1` (stereo not drawn), the activation was 41.2% (active).
The result for `O=C(Nc1cc(=O)[nH]c2ncnn12)c1ccccc1Cl` reads -5.17% (inactive); that for `O=C(OCC(=O)N1CCOCC1)c1ccc2ccccc2c1`, -4.74% (inactive); that for `CCCCNc1c(-c2cccc(Sc3ccc(OC)cc3)c2)nc2ccccn12`, 5.41% (inactive).
In the case of `CCOCCCNC(=O)Cc1cc(=O)[nH]c(=O)[nH]1`, the activation was -1.89% (inactive).
The result for `O=C(O)c1ccc(S(=O)(=O)N2CCC(Cc3ccccc3)CC2)cc1` reads -0.19% (inactive); that for `OCC1(Cc2ccccc2)CCN(Cc2cc3ccccc3o2)CC1`, 81.8% (active); that for `C/C(=N\NC(=S)NC1CCCCC1)c1ccc(C)o1`, 29.7% (active).
For `CC(C)Oc1ccccc1C(=O)NC(CO)C(=O)O` (stereo not drawn), the activation was 0.21% (inactive).
The result for `CCCCC(CC)CNC(=O)CCCCn1c(=O)[nH]c2ccsc2c1=O` (stereo not drawn) reads -3.5% (inactive).
Under `N/C(=N\S(=O)(=O)c1cc(C(F)(F)F)cc(C(F)(F)F)c1)c1cccs1` stands -1.99% (inactive); under `O=C(c1ccco1)N1CCN(CCOc2ccccc2)CC1`, 34.5% (active); under `COc1ccc(NS(=O)(=O)c2cc(C(=O)Nc3ccccc3C(=O)O)ccc2C)cc1`, 5.94% (inactive).
With `Nc1cc(C(=O)N2CCN(c3ccccc3Cl)CC2)ccc1N1CC2CC(C1)c1cccc(=O)n1C2` (stereo not drawn), the activation is -1.89% (inactive).
The result for `O=C(c1ccncc1)N1CCN(c2ccc3ccccc3n2)CC1` reads 17.1% (active); that for `COc1cccc(OC)c1OCCN1CCN(C(=O)c2ccco2)CC1`, 78.4% (active); that for `COc1ccc(CNC(=O)c2ccc(NS(=O)(=O)c3ccc4[nH]c(=O)[nH]c4c3)cc2)cc1OC`, -3.98% (inactive).
Turning to `Cc1[nH]c2ccccc2c1CCN(Cc1cccs1)C(=S)NC(C)(C)C`, the activation is 4.41% (inactive).
With `Cc1ccc(NC(=O)CSc2nnc(COc3ccccc3C)o2)cc1`, the activation was -4.47% (inactive).
